The source of these data is PubChem BioAssay.

The structures appear in SMILES notation. Calls of active or inactive are those of the source.

Test [1] deals with Human papillomavirus type 1a protein E7 (residues 44-93). The experiment in a line: small molecules binding HPV E7 44-93 – biochemical, small-molecule microarray, residues 44-93, 635 nm fluorescence, primary screen (AID 1108).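 Further: E7 fragment applied at 1 µg/mL in TBST for 1 h at 4 C; score combines spot fluorescence with its signal to noise ratio.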 The settings on record: fluorescence 635 nm, higher = more signal.
Test [2] is described as follows: hepatitis C replication reporter changes, two-sided – Huh7 cells, luciferase reporter, HCV replication inhibitor project, primary screen (AID 1109).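 Further: huh7 hepatoma cells harbouring a luciferase neomycin HCV replicon reporter; luciferase luminescence as measure of HCV replicon replication; test concentration not given here.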 As to conditions: Huh7 HCV replicon luciferase reporter, 48 h; higher = more signal. For orientation: A reporter such as luciferase makes a cellular process visible.
Test [3] has as its target Left-right determination factor 2 (Homo sapiens) (UniProt O00292). The experiment in a line: small molecules binding LEFTY2 protein – biochemical, small-molecule microarray, 635 nm fluorescence scan, primary screen (AID 1110). The settings on record: higher = more signal.
For test [4], the target named is Calmodulin-1 (Homo sapiens) (UniProt P0DP23). Put plainly: small molecules binding calmodulin-1 with EGTA – biochemical, small-molecule microarray, Cy5-labelled CALM1, profiling panel (AID 1111).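 Further: labelled calmodulin applied in Tris saline Tween buffer holding calcium plus EGTA and DTT.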 The settings on record: Cy5-CALM1 binding fluorescence, higher = more signal.
Test [5] has the same target. The experiment in a line: small molecules binding Ca-loaded calmodulin-1 – biochemical, small-molecule microarray, Cy5-labelled CALM1, plus calcium, artefact control for SMM control-protein annotation, profiling panel (AID 1112).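 Further: score merges spot fluorescence with signal to noise from triplicate slides.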 As to conditions: Cy5-CALM1 binding fluorescence, higher = more signal.
Test [6] is described as follows: probe aWnt5a binding to arrayed compounds – biochemical, biotinylated probe, 635/667 nm fluorescence, primary screen (AID 1113).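 Further: score merges 667 nm fluorescence intensity with signal-to-noise per printed feature.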 As to conditions: small-molecule microarray, higher = more signal.
Test [7] in a line: probe aShh binding to arrayed compounds – biochemical, biotinylated probe, 635/667 nm fluorescence, primary screen (AID 1114).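 Further: probe is biotin-labelled aShh protein from a stem cell growth factor screen; measures binding of labelled protein to compounds printed on the slide; score merges feature fluorescence at 667 nm with signal-to-noise.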 The settings on record: small-molecule microarray, higher = more signal.
Test [8] can be described thus: probe aNog binding to arrayed compounds – biochemical, biotinylated probe, 635/667 nm fluorescence, primary screen (AID 1115).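 Further: probe is biotinylated aNog protein used at 0.15 µg/mL for 1 h at 4 C; z-score combines 667 nm fluorescence of each spot with its signal to noise.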 The settings on record: small-molecule microarray, higher = more signal.
Test [9] addresses Torsin-1A-interacting protein 1 (Homo sapiens) (UniProt Q5JTV8). The experiment in a line: compound microarray binding of lysate hLAP1 – cell lysate, small-molecule microarray, COS7 lysate, 635/667 nm fluorescence, primary screen (AID 1116). The settings on record: 635 nm fluorescence, higher = more signal.
The target of test [10] is Alpha-bungarotoxin (Bungarus multicinctus) (UniProt P60615). The experiment in a line: compounds binding labelled alpha-BTX control protein – biochemical, small-molecule microarray, Alexa647 label, 635/667 nm fluorescence, artefact control for SMM control protein annotation, profiling panel (AID 1117). The settings on record: alpha-BTX-A647 binding fluorescence, higher = more signal.

The next test concerns the target Albumin (Bos taurus) (UniProt P02769). Put plainly: compounds binding labelled BSA control protein – biochemical, small-molecule microarray, Alexa647 label, 635/667 nm fluorescence, artefact control for SMM control protein annotation, profiling panel (AID 1118).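 Further: score merges 667 nm emission intensity and signal-to-noise per printed compound spot.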 As to conditions: BSA-A647 binding, fluorescence 635 nm, higher = more signal.
Test [11] in a line: probe aXIP binding to arrayed compounds – biochemical, NeuroSMM set, 635/667 nm fluorescence, primary screen (AID 1119).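 Further: probe is the protein aXip251-270 applied at 1 µg/mL to compound-printed slides; binding of probe to printed compounds measured as 667 nm fluorescence plus signal to noise.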 As to conditions: small-molecule microarray, higher = more signal, called active from +8 up or from −8 down.
Test [12] is described as follows: probe aNOTCH3 binding on compound microarray – biochemical, small-molecule microarray, 635/667 nm fluorescence, primary screen (AID 1120).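 Further: probe is a biotin-tagged antibody raised against NOTCH3 rather than NOTCH3 protein; score merges spot fluorescence near 667 nm with spot signal to noise.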 As to conditions: higher = more signal.
The nature of test [13]: probe aNOTCH2 binding on compound microarray – biochemical, small-molecule microarray, 635/667 nm fluorescence, primary screen (AID 1121).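 Further: score merges feature fluorescence read at 667 nm with its signal to noise.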 The settings on record: higher = more signal.
The target of test [14] is Carbonic anhydrase 2 (Homo sapiens) (UniProt P00918). The experiment in a line: compounds binding carbonic anhydrase 2 – biochemical, small-molecule microarray, Alexa647-labelled CAII, profiling panel (AID 1122). The settings on record: CAII-A647 binding fluorescence, higher = more signal.
Test [15] in a line: COS7 lysate on small-molecule microarray, probe aHis, 635 nm (AID 1123).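 Further: z-score combines 667nm fluorescence intensity with signal-to-noise per printed compound spot.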 As to conditions: COS7 cell lysate, fluorescence, higher = more signal.
The nature of test [16]: probe aLAP1 signal on lysate-treated microarray – cell lysate, small-molecule microarray, COS7 lysate, primary screen (AID 1124).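 Further: lysate comes from COS7 cells expressing LAP1 and is applied at 0.3 µg/mL; score merges spot fluorescence near 667 nm with signal-to-noise over triplicate slides.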 As to conditions: probe aLAP1, fluorescence, higher = more signal.
A further test relates to Sam68 (KHDRBS1). Put plainly: compounds binding KHDRBS1 protein – biochemical, small-molecule microarray, 635 nm fluorescence, primary screen (AID 1125).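 Further: score merges 667 nm channel intensity with signal to noise over triplicate slides.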 As to conditions: higher = more signal.
Test [17] relates to Chordin-like protein 2 (CHRDL2). The experiment in a line: compounds binding chordin-like 2 – biochemical, small-molecule microarray, 635 nm fluorescence, primary screen (AID 1126).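 Further: printed compound slides probed with Chrdl2 protein at 4 µg/mL for 1 h at 4 C; score merges 667 nm emission intensity with signal to noise over three replicate slides.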 The settings on record: fluorescence 635 nm, higher = more signal.
Test [18] concerns the target Concanavalin-A (Canavalia ensiformis) (UniProt P02866). The experiment in a line: compounds binding concanavalin A lectin – biochemical, small-molecule microarray, Alexa647 label, 635 nm, artefact control for SMM control protein annotation, primary screen (AID 1127).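 Further: z combines 667 nm emission intensity with signal-to-noise across three replicate slides.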 As to conditions: ConA-A647 binding fluorescence, higher = more signal.

Torsin-1A-interacting protein 1 (Homo sapiens), sequence (Q5JTV8 whole entry, looked up): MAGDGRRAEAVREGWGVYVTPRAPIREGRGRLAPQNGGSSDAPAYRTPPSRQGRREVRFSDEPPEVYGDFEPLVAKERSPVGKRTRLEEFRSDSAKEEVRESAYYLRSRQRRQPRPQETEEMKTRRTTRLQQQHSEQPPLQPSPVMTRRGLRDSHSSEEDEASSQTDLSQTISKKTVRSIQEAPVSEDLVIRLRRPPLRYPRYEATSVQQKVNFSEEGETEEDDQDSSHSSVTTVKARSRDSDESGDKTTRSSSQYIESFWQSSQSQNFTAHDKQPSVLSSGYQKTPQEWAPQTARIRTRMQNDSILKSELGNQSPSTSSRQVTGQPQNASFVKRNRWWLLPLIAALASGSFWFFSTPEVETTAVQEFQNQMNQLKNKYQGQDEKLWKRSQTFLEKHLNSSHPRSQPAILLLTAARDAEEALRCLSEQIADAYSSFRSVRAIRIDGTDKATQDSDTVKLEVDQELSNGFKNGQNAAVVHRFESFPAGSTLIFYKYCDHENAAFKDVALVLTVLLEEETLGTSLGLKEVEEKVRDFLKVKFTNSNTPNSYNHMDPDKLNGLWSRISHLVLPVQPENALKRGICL
Concanavalin-A (Canavalia ensiformis), sequence (P02866 whole entry, looked up): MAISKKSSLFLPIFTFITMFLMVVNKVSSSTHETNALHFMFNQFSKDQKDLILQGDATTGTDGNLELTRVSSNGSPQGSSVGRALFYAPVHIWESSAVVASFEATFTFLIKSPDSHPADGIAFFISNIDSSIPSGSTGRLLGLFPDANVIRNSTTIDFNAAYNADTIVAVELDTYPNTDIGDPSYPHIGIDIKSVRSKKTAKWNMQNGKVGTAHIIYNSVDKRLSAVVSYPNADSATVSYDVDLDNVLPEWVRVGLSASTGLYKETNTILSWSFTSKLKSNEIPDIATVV
Left-right determination factor 2 (Homo sapiens), sequence (O00292 whole entry, looked up): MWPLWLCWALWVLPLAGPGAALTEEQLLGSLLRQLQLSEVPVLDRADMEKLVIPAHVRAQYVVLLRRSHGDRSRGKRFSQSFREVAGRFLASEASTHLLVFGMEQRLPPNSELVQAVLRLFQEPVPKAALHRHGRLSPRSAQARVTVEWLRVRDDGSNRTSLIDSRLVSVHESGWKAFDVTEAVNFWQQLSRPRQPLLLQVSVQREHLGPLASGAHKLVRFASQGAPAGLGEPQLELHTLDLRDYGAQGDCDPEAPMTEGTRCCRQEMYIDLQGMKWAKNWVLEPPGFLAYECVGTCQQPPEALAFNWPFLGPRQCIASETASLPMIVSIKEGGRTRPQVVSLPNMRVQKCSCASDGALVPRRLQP
Alpha-bungarotoxin (Bungarus multicinctus), sequence (P60615 whole entry, looked up): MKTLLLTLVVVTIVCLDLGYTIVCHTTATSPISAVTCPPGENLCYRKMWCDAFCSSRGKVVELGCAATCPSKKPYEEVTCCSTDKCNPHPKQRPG
Albumin (Bos taurus), sequence (P02769 whole entry, looked up): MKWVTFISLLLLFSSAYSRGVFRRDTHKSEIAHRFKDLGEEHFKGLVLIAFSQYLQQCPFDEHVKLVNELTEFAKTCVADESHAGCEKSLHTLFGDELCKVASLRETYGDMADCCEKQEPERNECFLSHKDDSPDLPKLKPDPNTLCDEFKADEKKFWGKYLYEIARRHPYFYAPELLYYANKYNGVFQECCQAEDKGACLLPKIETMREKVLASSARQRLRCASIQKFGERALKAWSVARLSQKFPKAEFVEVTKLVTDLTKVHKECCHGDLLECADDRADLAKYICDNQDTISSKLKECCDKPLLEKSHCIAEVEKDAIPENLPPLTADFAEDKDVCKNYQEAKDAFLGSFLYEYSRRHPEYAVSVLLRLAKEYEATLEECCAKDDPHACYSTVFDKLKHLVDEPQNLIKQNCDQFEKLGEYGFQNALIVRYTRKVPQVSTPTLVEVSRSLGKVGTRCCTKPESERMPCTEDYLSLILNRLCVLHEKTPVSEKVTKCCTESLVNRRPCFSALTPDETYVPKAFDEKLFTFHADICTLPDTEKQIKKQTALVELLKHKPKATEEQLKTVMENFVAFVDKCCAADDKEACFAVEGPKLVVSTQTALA

Take `COC(=O)C(CC#Cc1ccc2c(c1)[C@]1(C(=O)N2)[C@H](C(=O)O)[C@H]2C(=O)O[C@H](c3ccccc3)[C@H](c3ccccc3)N2[C@@H]1c1ccc(O)cc1)C(=O)OC`: the composite z-score was 1.03 in [1]; -0.354 in test [3]; -0.345 in [4]; 0.0677 in [5]; -0.124 in test [6]; -0.366 in [7]. Also, the composite z-score in test [8] was 0.26; in test [9], -0.273; in test [10], -0.472; with Albumin (Bos taurus) it was -0.266; in [12], -0.274; in test [13] it was -0.181. The composite z-score in test [14] was 0.66; in test [15], 1.07; in test [16], 0.898; in the test on Sam68 (KHDRBS1), 0.661; in test [17], -0.872; in [18] it was -0.417. This molecule also yielded a z-score in test [2] of -0.374. For the same molecule, in test [11], the composite Z-score is -1.69 (inactive).
Regarding `[N-]=[N+]=Nc1ccccc1C[C@@]1(C(=O)NCCN2CCOCC2)N=C(c2ccc(OCCCO)cc2)O[C@@H]1c1ccccc1`, the composite z-score in [1] is 1.47; in test [3] it was 0.248; in test [4] it was 0.797; in [5], -0.3; in test [6], -0.0303; in test [7], 0.315. The composite z-score in test [8] was -0.462; in [9], 0.819; in [10], 0.597; with Albumin (Bos taurus), 0.831; in test [12], 0.144; in [13], -0.221. Further, the composite z-score in test [14] is 0.468; in test [15], 2.87; in test [16] it was 0.872; with Sam68 (KHDRBS1), 1.3; in [17], -0.11; in [18] it was 1.11. This molecule also came in with a z-score in [2] of -1.32. Further, the composite Z-score in [11] was 0.255 (inactive).
As for `COc1ccc([Si](C)(C)[C@@H]2[C@@H](CC(=O)N3Cc4ccccc4C[C@H]3CO)O[C@]3(C(=O)N(C)c4c(Br)cc(C)cc43)[C@H]2C)cc1`, the composite z-score was 1.37 in [1]; 0.637 in test [3]; 0.0208 in test [4]; 0.235 in test [5]; 0.0078 in [6]; -0.0793 in test [7]. Besides, the composite z-score in test [8] was -0.454; in test [9] it was 0.418; in [10] it was 1.01; with Albumin (Bos taurus), 0.494; in test [12], 0.0562; in [13], -0.164. Besides, the composite z-score in test [14] is 0.574; in test [15], 0.498; in test [16], 0.172; in the test with Sam68 (KHDRBS1) it was 1.31; in [17] it was 1.11; in test [18] it was 1.13. The same molecule came in with a z-score in [2] of -4.43. Moreover, the composite Z-score in test [11] was 0.136 (inactive).
With `[N-]=[N+]=NCc1ccccc1C[C@@]1(C(=O)NCC(O)CO)N=C(c2ccc(OCCCO)cc2)O[C@@H]1c1ccccc1N=[N+]=[N-]` (stereo not given in full), the composite z-score is 1.39 in test [1]; -0.124 in test [3]; 2.21 in test [4]; 1.02 in [5]; 0.149 in test [6]; 0.156 in [7]. Also, the composite z-score is 2.11 in test [8]; 2.18 in [9]; 0.842 in test [10]; 0.987 with Albumin (Bos taurus); 0.318 in test [12]; -0.0814 in test [13]. Moreover, the composite z-score in [14] is 0.69; in [15], 3.14; in [16], 0.791; in the test on Sam68 (KHDRBS1) it was 1.31; in test [17] it was -0.655; in [18], 1.1. The z-score in [2] was -2.72. In [11], the composite Z-score is 1.26 (inactive).
Take `COCCCNC(=O)C1N=C(c2ccc(OCCCO)cc2)N(c2ccccc2)O1` (stereo not given): the composite z-score was 1.41 in test [1]; 0.382 in test [3]; 1.08 in [4]; 0.131 in test [5]; -0.0286 in [6]; -0.0035 in [7]. The composite z-score in [8] is 0.752; in [9], 0.477; in test [10] it was 0.649; with Albumin (Bos taurus), 0.107; in test [12] it was 0.0836; in test [13] it was -0.112. For the same molecule, the composite z-score is 0.778 in test [14]; 0.388 in [15]; -0.193 in test [16]; 1.3 in the test with Sam68 (KHDRBS1); -0.289 in test [17]; 1.04 in test [18]. The molecule further gave a z-score in [2] of -1.46. Moreover, in test [11], the composite Z-score was -0.442 (inactive).
